Laboratory results from publication PMC4336329 (PLoS ONE, 2015).
The campaign covered roughly 310,000 compounds. About 14,000 (4.5%) showed an effect of 50% or more. Effects have a minus sign here. Many of the other results were omitted from the sample, so strong results are more common in it than they were.

Target: human ether-à-go-go-related gene (hERG) potassium channel (human, UniProt Q12809)
Assay: primary screen, population patch clamp on CHO cells stably expressing hERG; higher = less effect of the substance
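Note: peak tail current of the secondary pulse compared with the same well before compound.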

Chain of human ether-à-go-go-related gene (hERG) potassium channel (Q12809 whole entry, looked up): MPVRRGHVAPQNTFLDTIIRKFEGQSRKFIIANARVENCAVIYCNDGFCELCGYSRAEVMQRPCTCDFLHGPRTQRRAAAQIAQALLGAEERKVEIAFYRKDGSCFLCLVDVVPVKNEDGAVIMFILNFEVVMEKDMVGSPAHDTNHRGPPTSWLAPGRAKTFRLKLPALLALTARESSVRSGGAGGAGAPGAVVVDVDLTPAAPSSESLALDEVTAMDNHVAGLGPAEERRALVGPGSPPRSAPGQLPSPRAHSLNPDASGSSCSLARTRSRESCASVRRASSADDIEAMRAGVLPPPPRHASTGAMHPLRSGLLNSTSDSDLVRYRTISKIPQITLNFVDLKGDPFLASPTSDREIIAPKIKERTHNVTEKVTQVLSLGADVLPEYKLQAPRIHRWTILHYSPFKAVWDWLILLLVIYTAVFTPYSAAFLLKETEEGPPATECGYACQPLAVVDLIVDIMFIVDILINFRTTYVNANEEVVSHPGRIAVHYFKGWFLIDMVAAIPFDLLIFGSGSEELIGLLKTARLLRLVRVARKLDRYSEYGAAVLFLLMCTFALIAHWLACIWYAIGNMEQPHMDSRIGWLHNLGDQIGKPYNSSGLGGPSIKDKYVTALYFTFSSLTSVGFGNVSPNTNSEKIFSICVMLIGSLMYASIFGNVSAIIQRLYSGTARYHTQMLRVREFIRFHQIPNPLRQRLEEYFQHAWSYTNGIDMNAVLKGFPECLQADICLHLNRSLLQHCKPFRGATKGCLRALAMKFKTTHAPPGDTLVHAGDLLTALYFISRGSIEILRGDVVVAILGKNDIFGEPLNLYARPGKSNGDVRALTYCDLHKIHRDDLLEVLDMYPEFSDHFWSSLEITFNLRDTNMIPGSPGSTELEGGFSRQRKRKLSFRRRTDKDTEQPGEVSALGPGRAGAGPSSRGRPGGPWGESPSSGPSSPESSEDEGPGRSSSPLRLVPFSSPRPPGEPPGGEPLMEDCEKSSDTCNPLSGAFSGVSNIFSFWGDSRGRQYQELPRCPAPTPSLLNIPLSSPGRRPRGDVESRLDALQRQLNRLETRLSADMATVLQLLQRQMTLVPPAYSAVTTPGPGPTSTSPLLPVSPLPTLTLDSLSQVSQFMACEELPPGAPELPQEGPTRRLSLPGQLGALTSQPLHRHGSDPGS

| Compound | hERG current change (%, negative = inhibition) at 10uM |
| --- | --- |
| C=CCN1C(=O)/C(=C\c2ccc(Oc3nc(N4CCOCC4)nc(N4CCOCC4)n3)c(OC)c2)SC1=S | 15.9% |
| CC1Cc2ccccc2N1C(=S)Nc1cccc(S(=O)(=O)N(C)C)c1 (centres unmarked) | 2.06% |
| O=C(CCC(=O)N(CC(=O)NC1CCCC1)Cc1ccccc1Cl)Nc1nccs1 | -16.1% |
| COc1cccc(OC)c1C(=O)NC(C)CCc1ccccc1 (centres unmarked) | -19.1% |
| CCOC(=O)c1c(NC(=S)Nc2ccccc2)sc(C)c1C | 4.49% |
| Cc1nccn1-c1ccc(C(F)(F)F)cc1[N+](=O)[O-] | 11.2% |
| CCn1c(CCC(=O)N(C)CC(=O)Nc2cccc(F)c2)nc2cc(S(=O)(=O)N(C)C)ccc21 | -19.3% |
| CC(C)N(CCn1c(SCC(=O)Nc2cccnc2Cl)nc2ccccc2c1=O)C(C)C | -69.7% |
| COCC1CCN(C(=O)c2oc3c(F)cccc3c2C)C1 (centres unmarked) | 0.639% |
| COc1cc(/C=C(/NC(=O)c2ccccc2)C(=O)Nc2cccc(O)c2)c([N+](=O)[O-])cc1OC | 0.394% |
| CCN(CC)Cc1cc(C(C)=O)ccc1OCC(C)C | -31.5% |
| O=C(Nc1c2c(nc3ccccc13)CCCC2)c1ccccc1Cl | 17.2% |
| O=C(CCn1cnc2ccccc2c1=O)Nc1ccc2c(c1)OCCO2 | 15.1% |
| CCCCn1c(N)c(N(CCC(C)C)C(=O)C2=NN(c3cc(C)ccc3C)C(=O)CC2)c(=O)[nH]c1=O | -1.89% |
| Cc1ccccc1OCCCN1CCCC1 | -14.4% |
| O=C(NCc1ccncc1)/C(=N/O)c1ccccc1 | 18.7% |
| CCOC(=O)c1c(NC(C)=O)sc2c(OCC(O)CN(CC)CC)c(Br)ccc12 (centres unmarked) | -51.3% |
| CCC(CC)C(=O)N1N=C(c2ccc(NS(C)(=O)=O)cc2)CC1c1ccccc1 (centres unmarked) | -41.4% |
| Cc1ccsc1/C=N/Nc1ncc(Cl)cc1Cl | 5.75% |
| N#CCCn1cc(C(=O)Nc2ccccc2Br)c(-c2ccc([N+](=O)[O-])cc2)n1 | -46.9% |
| O=C(Nc1ncc(C(F)(F)F)cc1Cl)c1ccc(S(=O)(=O)N2CCOCC2)cc1 | -13.4% |
| Cc1cccc2c1-c1sc(C(=O)NCCCN3CCC(C)CC3)cc1CO2 | -77.6% |

| Compound | hERG current change (%, negative = inhibition) at 10uM |
| --- | --- |
| COC(=O)C1Cc2c([nH]c3ccccc23)C2(CCN(Cc3ccccc3)CC2)N1 (centres unmarked) | -68.2% |
| Cc1cccc2cc(COC(=O)c3ccccc3)c(=O)[nH]c12 | -0.867% |
| CC(C)N(O)C(=O)NC(C)(C)C | 11.5% |
| CCN1C(=O)[C@H]2[C@@H](c3ccc(C)cc3)N3C(=O)N(c4ccccc4)C(=O)[C@@]3(CC)[C@H]2C1=O | 3.81% |
| CCc1cc2c(CN3CCN(CC)CC3)cc(=O)oc2cc1O | -8.81% |
| O=[N+]([O-])c1cc(-c2nc3nc4ccccc4nc3n2CCc2ccccc2)cc([N+](=O)[O-])c1 | 3.97% |
| Cc1ccc(/C=C/C(=O)NC2CCS(=O)(=O)C2)cc1 (centres unmarked) | 20.6% |
| CSc1ccc(C(=O)C2CCCN(C(=O)Cn3cnnn3)C2)cc1 (centres unmarked) | -12.8% |
| CCCS(=O)(=O)N1CCCC(C(=O)N2CCC(Cc3ccccc3)CC2)C1 (centres unmarked) | -19.9% |
| Cc1ccsc1C(=O)C1CCCN(Cc2cnc(N)nc2)C1 (centres unmarked) | -4.85% |
| COc1ccc(CN2CCN(Cc3ccc(CO)o3)CC2CCO)cc1C (centres unmarked) | -8.64% |
| C/C(=N\NC(=S)NC1CCCCC1)c1c(F)cccc1F | -35% |
| Cn1ncc2c(Nc3ccc(Cl)c(Cl)c3)ncnc21 | 14.5% |
| Cc1cc(Nc2ccccc2Cl)c2ccccc2n1 | -64.2% |
| Brc1ccc(OCCCCCN2CCOCC2)cc1.O=C(O)C(=O)O | -63.8% |
| COc1ccc(C(=O)NCCN2CCN(C(=O)c3ccc(OC)c(OC)c3)CC2)cc1OC | 14.5% |
| COc1ccccc1C(=O)C1CCCN(C(=O)c2ccccc2Cl)C1 (centres unmarked) | 10.4% |
| CCCCCCn1c(CN2CCN(C)CC2)nc2c1c(=O)n(C)c(=O)n2C | -80.9% |
| COc1ccc(OC(C)C(=O)Nc2cccc([N+](=O)[O-])c2)cc1 (centres unmarked) | -58.8% |
| Cc1cccc(NC(=O)COc2coc(CN3CCN(c4ccccc4)CC3)cc2=O)c1C | -28.6% |
| Cn1c(=NC(=O)COc2ccccc2)sc2ccccc21 | -8.07% |
| COc1cc(C(=O)N2CCN(C(=O)COc3ccc4ccccc4c3)CC2)cc(OC)c1OC | -73% |

| Compound | hERG current change (%, negative = inhibition) at 10uM |
| --- | --- |
| Cc1cccc(CSCCNC(=O)CN(c2cc(C)cc(C)c2)S(C)(=O)=O)c1 | -23.9% |
| COc1ccc(NC(=S)NC(NC(=O)CF)C(Cl)(Cl)Cl)cc1[N+](=O)[O-] (centres unmarked) | 15% |
| Cc1ccccc1-c1nc(CN2CCC(C(=O)NCCCN3CCOCC3)CC2)c(C)o1 | -10.8% |
| CS(=O)(=O)N(CC(=O)N1CCN(Cc2ccccc2)CC1)c1cccc(F)c1 | -36.3% |
| CC(Nc1nc(N2CCCC2)nc2ccccc12)c1ccccc1 (centres unmarked) | -79.2% |
| COC(=O)c1cc2nc(-c3ccccc3)cc(C(F)(F)F)n2n1 | 19.7% |
| O=C(COc1ccccc1)Nc1nnc(COc2ccccc2)s1 | 4.24% |
| O=C(c1ccco1)N1CCCN(Cc2nc(Cc3ccccc3)no2)CC1 | -25.8% |
| C[N+]1(CCCCSc2ccc(O)cc2)CCCCC1.[I-] | -51.7% |
| Cc1noc(C)c1COc1ccc(C(=O)OCC(N)=O)cc1 | 18% |
| CCc1ccc(NC(=O)NCCN2CCN(c3ccc(OC)cc3)CC2)cc1 | -14.1% |
| COc1ccc(C(=O)C2CCN(CC(=O)Nc3cc(C)cc(C)c3)CC2)cc1 | -65.2% |
| O=C(O)COc1ccc(S(=O)(=O)NCCc2ccccc2)cc1 | 6.4% |
| CS(=O)(=O)n1nc(-c2ccco2)nc1N | 20.3% |
| c1ccc2c(c1)CC/C2=N/Nc1nc2ccccc2[nH]1 | 9.49% |
| C=CCn1cccc(C(=O)Nc2ccc(C)c(C)c2)c1=O | -71.9% |
| Cc1ccc2cc(C#N)c(N3CCCN(C(=O)c4cnccn4)CC3)nc2c1 | -42.4% |
| CCOC(=O)N1CCN(C(=O)/C(=C/c2ccc(N(C)C)cc2)NC(=O)c2ccccc2)CC1 | -45.6% |
| O=C(O)CCc1nc2cccnc2n1Cc1ccccc1 | -24.6% |
| Cc1ccc(S(=O)(=O)Nc2c(C)nn(C)c2C)cc1 | -4.07% |
| COC(=O)c1c(NC(=O)c2cccc(S(=O)(=O)N3CCN(C)CC3)c2)sc(C)c1C | 13.4% |
| CC(C)CCNc1cc(=O)n(C)c(=O)n1C | 4.5% |

| Compound | hERG current change (%, negative = inhibition) at 10uM |
| --- | --- |
| Cl.Cn1c2c(c3ccccc31)CCN1CCC[C@]21c1ccccc1 | -60.7% |
| CCN1CCN(CC(O)COc2cccc(OC)c2)CC1.Cl (centres unmarked) | 3.43% |
| Cn1c(=NC(=O)C2CC2)sc2cc(F)cc(F)c21 | -12.3% |
| O=C(CSc1nc2ccsc2c(=O)n1Cc1ccccc1)NCC1CCCO1 (centres unmarked) | -25.7% |
| COc1ccccc1NS(=O)(=O)c1cccc(NC(=O)c2ccc3ccccc3n2)c1 | 3.05% |
| O=C(N/N=C/C(Br)=C/c1ccccc1)C1CC1 | 32.2% |
| CCOC(=O)C1CCN(S(=O)(=O)c2ccc(CN3C(=O)c4cccnc4C3=O)cc2)CC1 | -9.61% |
| O=C(c1ccc(Oc2cc(Cl)cc(Cl)c2)o1)N1CCCCC1 | -7.03% |
| Nc1nc(COC(=O)C2CCN(C(=O)c3ccc(Cl)cc3)CC2)nc(Nc2ccccc2)n1 | -67.8% |
| CSc1cc(C)n(-c2ccc(Cl)cc2)c(=S)c1C(C)=O | -33.9% |
| CC(C)=CCCC(C)CN1CCC(O)CC1 (centres unmarked) | -2.96% |
| OCCC1CN(Cc2cccc3c2OCO3)CCN1C1CCCCC1 (centres unmarked) | -9.67% |
| CCc1ccc(CNC(=O)C2CCN(c3nnc(C)c4c(C)n(-c5ccc(C)cc5)nc34)CC2)cc1 | -1.17% |
| Cc1cc(-c2ccccc2)nc(N(C)NC(=O)c2ccc(Cl)cc2)c1S(C)(=O)=O | 0.236% |
| CC1(C)CC(=O)N(CC(=O)O)c2ccccc2S1(=O)=O | 3.52% |
| COc1cccc(CN2CCN(Cc3cc(OC)c(OC)cc3OC)CC2)c1.O=C(O)C(=O)O | -29.1% |
| CCCCn1c(N)c(N(CC(C)C)C(=O)CSC(C)C(=O)Nc2cc(C)on2)c(=O)[nH]c1=O (centres unmarked) | 9.14% |
| Cc1cccc(-c2cccc(NC(=O)C3CCCN(C(=O)c4ocnc4C)C3)c2)c1 (centres unmarked) | -53% |
| O=C(CCCCn1c(=O)c2ccccc2n(Cc2ccccc2)c1=O)NC1CCN(Cc2ccccc2)CC1 | -67.9% |
| O=C(NCCC1=CCCCC1)c1cccc2c1C(=O)N(C1CCCCC1)C2 | 9.87% |
